{"source": "PubChem BioAssay AID492948", "about": "(National Center for Advancing Translational Sciences (NCATS), 2010)", "note": "Inconclusive results are not listed. Unmarked numbers belong to inactive results. The source made the active and inactive calls. Calls follow the shape of the dose curve; as a rule, active = well fitted activation curve with a large enough effect; inconclusive = small, poorly fitted or top-dose-only effect; inactive = no such curve, though single readings can be large or run the other way. Potency is read from the fitted curve at half-maximal effect.", "data": [{"assay": "qHTS Assay for Agonists of the Relaxin Receptor RXFP1: V1B Hit Validation;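 also: counter-screen in HEK293 cells expressing V1B rather than RXFP1 for selectivity; nearly all actives have a fitted effect of over 65% in size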;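 as to activation: cAMP accumulation with PDE4 inhibitor Ro 20-1724 present during compound exposure; 0% = buffer alone basal and 100% = 29 nM porcine relaxin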", "conditions": "HEK293 V1B cells, cAMP TR-FRET, 30 min; series mostly up to 115 µM; activation: at the top concentration", "how_it_was_run": "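Cells: HEK293, 2000/well. Cpd 30 min, 37C, 5% CO2, + PDE4 inhibitor Ro 20174. Lyse, HTRF cAMP, 30 min RT. Norm: buffer = 0%, porcine relaxin 29 nM = 100%.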", "values": [{"smiles": "CC(=O)Nc1ccc(S(=O)(=O)NCc2cc(=O)n(C)c(=O)n2C)cc1", "Potency": "30.9 µM (active)"}, {"smiles": "Cc1cc(C(=O)OCC(=O)c2ccc(Br)s2)no1", "Potency": "21.8 µM (active)"}, {"smiles": "CCCC(=O)Nc1ncnc2c1ncn2[C@@H]1O[C@@H]2COP(=O)(O)O[C@H]2[C@H]1OC(=O)CCC", "Potency": "1.38 µM (active)"}, {"smiles": "CC(NC(=O)c1ccccc1NC(=O)c1ccco1)C(=O)O", "note": "(stereo not drawn)", "activation": "2.15% [at 127 µM]"}, {"smiles": "CC1CCCCN1C(=O)c1ccccc1NC(=O)c1ccco1", "note": "(stereo not drawn)", "activation": "4.49% [at 127 µM]"}, {"smiles": "Cc1cccc(NC(=O)c2ccccc2NC(=O)C2CCCCC2)c1C", "activation": "-3.76% [at 127 µM]"}, {"smiles": "CCc1ccc2n(-c3ccc(OC)cc3)c([S-])c(C(=O)Nc3cc(C)cc(C)c3)[n+]2c1", "Potency": "30.8 µM (active)"}, {"smiles": "CCN(CC)S(=O)(=O)c1cccc(N=Nc2c(O)c3ccccc3oc2=O)c1", "Potency": "27.5 µM (active)"}, {"smiles": "Cc1cc(NC(=O)c2ccccc2F)nc2c1c(=O)oc1ccccc12", "Potency": "21.8 µM (active)"}, {"smiles": "COc1ccc(-n2nnc3c(=O)n(CC(=O)NCC4CCCO4)cnc32)cc1", "note": "(stereo not drawn)", "Potency": "9.74 µM (active)"}, {"smiles": "Cc1cccc(NC(=O)c2ccccc2NC(=O)c2ccco2)c1", "activation": "5.32% [at 127 µM]"}, {"smiles": "O=C(Nc1ccccc1C(=O)NCCN1CCOCC1)c1ccco1", "activation": "3.24% [at 127 µM]"}, {"smiles": "O=C(O)CSc1ccnc2cc(Cl)ccc12", "Potency": "21.8 µM (active)"}, {"smiles": "C[C@H](Cc1ccccc1)Nc1ncnc2c1ncn2[C@@H]1O[C@H](CO)[C@@H](O)[C@H]1O", "Potency": "21.9 µM (active)"}, {"smiles": "CCc1cc2c(=O)nc3n(c2s1)Cc1ccccc1/C3=C(/O)c1cccc([N+](=O)[O-])c1", "Potency": "3.89 µM (active)"}, {"smiles": "NC(=O)c1ccccc1NC(=O)CC12CC3CC(CC(C3)C1)C2", "activation": "1.11% [at 127 µM]"}, {"smiles": "COc1ccc(S(=O)(=O)N2CCOCC2)cc1NC(=O)CSc1ncnc2ccccc12", "Potency": "13.8 µM (active)"}, {"smiles": "O=C(O)c1cc(-c2ccc(Br)s2)nc2ccccc12", "Potency": "3.46 µM (active)"}, {"smiles": "CCC(Sc1ccc2nnc(-c3cccnc3)n2n1)C(=O)OC", "note": "(stereo not drawn)", "Potency": "19.4 µM (active)"}, {"smiles": "COC(=O)c1cc(CN2C(=O)c3ccccc3C2=O)c(O)c([N+](=O)[O-])c1", "Potency": "30.9 µM (active)"}, {"smiles": "COc1ccc(/C=C2/SC(=O)N(CC(=O)Nc3cc(C)on3)C2=O)cc1OC", "activation": "-72.1%"}, {"smiles": "Cc1ccnc(NS(=O)(=O)c2ccc(N3C(=O)c4ccccc4C3=O)cc2)n1", "Potency": "14.9 µM (active)"}, {"smiles": "O=C(Nc1ccccc1C(=O)Nc1ccccc1)c1ccco1", "activation": "1.83% [at 127 µM]"}]}]}
